# Assay results taken from PubChem BioAssay (NCI).
# The panel holds about 83,000 compounds, 20% with a hit somewhere; the sample as a whole holds those more often.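 Negative percent growth values reflect cell death: -40 means 40% of the cells present at the start died, and -100 means all died.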 Unmarked numbers belong to inactive results. Active and inactive are the calls of the source. The calls were made as follows: active = growth percent below 10; inactive = the rest.
# Tests used:
# Experiment in all cases: NCI-60 one-dose screen, 48 h (100 = growth as untreated, 0 = no growth, -100 = all killed)
# Conditions in all cases: 10 µM unless noted
# HCT-15 colon = test system: HCT-15 colon
# HT29 colon = test system: HT29 colon
# SNB-75 CNS = test system: SNB-75 CNS
# SNB-19 CNS = test system: SNB-19 CNS
# U251 CNS = test system: U251 CNS
# PC-3 prostate = test system: PC-3 prostate
# SK-MEL-5 melanoma = test system: SK-MEL-5 melanoma
# UACC-62 melanoma = test system: UACC-62 melanoma
# LOX IMVI melanoma = test system: LOX IMVI melanoma
# SK-MEL-28 melanoma = test system: SK-MEL-28 melanoma
# SK-MEL-2 melanoma = test system: SK-MEL-2 melanoma
# EKVX NSCLC = test system: EKVX NSCLC
# SN12C renal = test system: SN12C renal
# UO-31 renal = test system: UO-31 renal
# TK-10 renal = test system: TK-10 renal
# ACHN renal = test system: ACHN renal
# CAKI-1 renal = test system: CAKI-1 renal
# A498 renal = test system: A498 renal
# CCRF-CEM leukemia = test system: CCRF-CEM leukemia
# MOLT-4 leukemia = test system: MOLT-4 leukemia
SMILES,growth (HCT-15 colon) [%],growth (HT29 colon) [%],growth (SNB-75 CNS),growth (SNB-19 CNS),growth (U251 CNS),growth (PC-3 prostate),growth (SK-MEL-5 melanoma),growth (UACC-62 melanoma) [%],growth (LOX IMVI melanoma),growth (SK-MEL-28 melanoma),growth (SK-MEL-2 melanoma) [%],growth (EKVX NSCLC),growth (SN12C renal),growth (UO-31 renal) [%],growth (TK-10 renal),growth (ACHN renal) [%],growth (CAKI-1 renal),growth (A498 renal),growth (CCRF-CEM leukemia),growth (MOLT-4 leukemia)
Cn1c(=O)c2c(nc(NC3=NS(=O)(=O)c4ccccc43)n2Cc2ccccc2)n(C)c1=O,98.4,111,93.1%,96.1%,104%,95.4%,99.4%,91.5,95.6%,107%,99.7,91.5%,93%,81.2,143%,97.5,83.7%,60.4%,104%,106%
CC/C=C1/C(=O)C=C[C@@H]1C/C=C\CCCC(=O)OC,21.2,24.8,91.5%,62.9%,47.8%,57%,9.82% (active),16.6,-63.9% (active),89.5%,90.7,101%,18.8%,77.9,107%,46.9,60.6%,102%,-6.12% (active),3.09% (active)
C[Se]C(=O)CC1=C2C=C(F)C=CC2/C(=C\c2ccc(S(C)=O)cc2)C1C (stereo not given),15,13.8,-25.5% (active),-22.7% (active),-36.3% (active),20.4%,-87.7% (active),30.9,-68.4% (active),4.39% (active),17.3,-7.14% (active),-51.6% (active),18,-19.2% (active),11,-20.9% (active),-64.8% (active),10.6%,6.51% (active)
CCNc1nc(-c2ccc(F)cc2)c(C#N)c(=O)n1C,56.8,57.2,37.9%,60.6%,65.2%,42.8%,57.3%,44,63.2%,77.5%,77.8,29.1%,69.1%,41.2,34%,52.5,53.3%,-9.07% (active),85.9%,71.6%
COc1ccc(C(c2cc(OC)c(OC)c(OC)c2)N2CCN(Cc3ccccc3)CC2)cc1 (stereo not given),47.6,28.3,92.4%,70%,62.8%,59.3%,52.6%,49.4,67%,78.3%,27.4,82.7%,88.4%,68.8,84.8%,92.8,66.7%,51.9%,68.8%,53.5%
COc1cc(C(=O)c2c(N)ncn2-c2ccccc2)cc(OC)c1OC,82.6,93.7,90.7%,89.6%,95%,78.5%,89.5%,70.3,91.9%,91.7%,104,102%,88.2%,81.2,106%,102,92.3%,90.2%,92.5%,109%
COc1ccc(C2=CN3CC=CCC3CC2=O)cc1 (stereo not given),108,84.5,103%,107%,91.4%,81.9%,96.4%,99.5,99.8%,112%,92.1,104%,97%,95.6,103%,115,99.7%,93.7%,108%,95%
O=C(CCCCl)NNc1nccc(Nc2ccc(S(=O)(=O)Nc3ccncc3)cc2)n1,103,102,93.2%,106%,103%,93%,105%,102,98%,107%,92.7,105%,102%,92.2,85.8%,104,93.9%,110%,116%,112%
CCCCCCC(CCCC)COC(=O)c1ccc(Cl)cc1 (stereo not given),107,121,95%,109%,113%,96.5%,96.5%,98.7,103%,112%,109,112%,105%,98,110%,110,100%,93.9%,105%,98.8%
Cn1cc(C(=O)c2nc(-c3c[nH]c4ccc(Br)cc34)no2)c2cc(Br)ccc21,56.1,44,73.7%,86.2%,52%,39.3%,83.4%,86.1,78.3%,92%,109,60.5%,80.1%,67,99.9%,80.9,67.4%,106%,45.6%,85%
O=C(CCC(=O)c1nc2ncccc2[nH]1)NN1C(=O)CSC1c1ccc(Cl)cc1 (stereo not given),102,95.5,84.7%,94.2%,95.2%,94.3%,104%,90.3,91.4%,109%,106,100%,97%,70.7,126%,97.4,84.2%,111%,83.8%,106%
Cc1[nH]c(/C=C/C(=O)c2ccc(C(F)(F)F)c(F)c2)c(C)c1C(=O)NCC(C)C,93.8,102,89.4%,92.2%,100%,103%,99.8%,96.6,90.5%,106%,110,96.1%,97.9%,92,109%,101,94.8%,69%,101%,101%
COc1cc2oc(-c3cccc(NC(=O)c4ccc5c(c4)OCO5)c3)cc(=O)c2c(OC)c1OC,32.1,29.4,67.4%,45.6%,32.5%,-12% (active),16.4%,50,39.5%,55.1%,62.4,83.2%,42.1%,24.2,61.6%,47.8,77.1%,61.1%,-11.9% (active),2.9% (active)
C/C(=N\O)C(=O)NCCCCCC(=O)Nc1ccccc1,101,104,88.2%,99.3%,98.6%,104%,91.7%,94.3,89.7%,114%,110,98.2%,98.5%,90.3,89.6%,109,91.9%,90.2%,101%,101%
CCCC(O)Cn1ncc(C(=O)OCC)c1NC(=O)NCc1cccc(F)c1 (stereo not given),99.7,88.8,93.6%,102%,101%,83.6%,101%,97.1,92.7%,97.8%,90.7,97.8%,99.8%,79.3,87.5%,96.6,84.6%,108%,90.1%,70.6%
